Hit rate of the full screen: of about 53,000 compounds, about 900 (1.7%) showed an effect of 50% or more. The entries come from a sample that favours strong results as a whole.
Test system: Mycobacterium tuberculosis
Assay: Cornell - Phenotypic assay to identify agents that inhibit growth of Mycobacterium tuberculosis
Type: functional
Design: scale not given: direction of the effect not stated beside the values
Details: 10 mM as filed; unlikely as a test dose

SMILES | Percent Effect [%]
Cc1cs/c(=N\C(=O)Cn2nc(N3CCOCC3)ccc2=O)[nH]1 | 32.69
Cl.Cn1cncc1CN1CCc2nc3sccc3c(=O)n2CC1 | 43.45
O=C(Nc1cccc(N2CCCC2)c1)C1CCCN1c1nccs1 (centres undefined) | 57.22
Cc1ccsc1CN(c1nc(CCN)nc2ccccc12)C1CC1 | 64.64
Nc1cc(N2CCCC(COc3ccc(F)cc3)C2)nc(N)n1 (centres undefined) | -4.088
CC(NC(=O)Nc1nccs1)C(=O)NC1CCCC1 (centres undefined) | 13.09
CN1CCCC(c2cncc(-c3cccc(C(F)(F)F)c3)n2)C1 (centres undefined) | 51.88
CN(CCCc1cnn(C)c1)Cc1cc2n(n1)CCCN(C)C2 | 2.304
COc1cc(Oc2ccc(C#N)cn2)ccc1CN1CCCC1 | 27.7
Cc1cc(-n2cnnn2)n2ncnc2n1 | -30.4
Cc1cc(-c2cnc(N3CCOCC3)nc2-c2cccnc2C)on1 | 6.202
Cc1cc2c(=O)n3c(nc2s1)CCN(Cc1cnn(C)c1C)CC3.Cl | -41.11
N#CC1COCCN1C(=O)c1cccc2cc[nH]c12 (centres undefined) | 15.8
CC(C)N1CCC2(CCN(C(=O)c3cccnc3)CC2)C1.O=C(O)C(F)(F)F.O=C(O)C(F)(F)F | -3.69
CN(C)C(=O)CNC(=O)c1ccn(-c2ccc3ccccn23)n1 | 8.811
O=C(c1cc(COc2ccc3c(c2)OCO3)[nH]n1)N1CCCO1 | 80.32
Cc1cnc(CN(Cc2ccccc2)CC(O)c2cccs2)cn1 (centres undefined) | -16.83
O=C(NCCCOCC1CCCO1)c1cccnc1N1CCOCC1 (centres undefined) | -37.06
COCCCN(CCOC)C(=O)Nc1ccc(C)cc1C | -5.189
O=C(NCCO)Nc1cnc2cc(Cl)ccc2c1O | 103.7
CO[C@@H]1CCN(Cc2nccs2)C[C@@H]1Cc1ccccc1.O=C(O)C(F)(F)F | 17.77
CCC1c2cccn2CCN1C(=O)c1ccc2nonc2c1 (centres undefined) | 10.7
CCN1CCN(C(C)(C)CNc2nc(C)cc(C3CCC3)n2)CC1 | 8.458
CCCN(C(=O)c1ccncc1)c1nc2c(s1)CCc1c-2cnn1C | 54
COC(=O)C(NC(=O)C(C)C)c1cc(F)ccc1F (centres undefined) | 35.55
Cc1ccc(C(=O)NS(=O)(=O)c2ccc3c(c2)OCCCO3)o1 | -1.542

SMILES | Percent Effect [%]
COC(=O)Cn1ccc(NS(=O)(=O)c2ccc3c(c2)CCC3)n1 | -1.96
Cc1ccccc1CC1(C(=O)O)CCCN(c2ncnc3[nH]ccc23)C1 (centres undefined) | 8.891
Nc1nc2nc(C3CCN(C(=O)c4cscn4)C3)ccc2s1 (centres undefined) | -97.96
Cc1cccc(C2(O)CCN(Cc3ccccc3N3CCCC3)CC2)c1 | 33.4
Cc1nc(C)n(CC2CCCN2Cc2nc3ccccc3c(=O)[nH]2)n1 (centres undefined) | -38.81
Cc1ccnn1CCC(=O)N1CCCC[C@]2(C)NC(=O)CCC[C@H]12 | 0.426
Cl.O=C(NCCn1nc(C2CCNC2)c2cccnc21)c1ccccc1 (centres undefined) | -53.35
Cc1nn(C)c(C)c1C(=O)NCc1cc(N(C)C)nc2ccccc12 | -29.39
Cc1cc2c(=O)n3c(nc2s1)CCN(C(=O)c1sc(C)nc1C)CC3 | 10.24
Cc1cnc(N2C(=O)CSC2c2ccccc2)s1 (centres undefined) | 7.465
O=C(c1cc(COc2ccc3c(c2)OCO3)[nH]n1)N1CCCC1 | 105.4
COc1cccc(-c2cccc(-c3ccn(CC4COCCO4)n3)c2)n1 (centres undefined) | -2.003
O=C(C[S+]([O-])Cc1csc(C2CCCC2)n1)Nc1ccccc1 (centres undefined) | 105.1
c1ccc2sc(CN3CCCC3c3noc(C4CC4)n3)nc2c1 (centres undefined) | 50.21
CCN(CC)c1nc(Nc2cccc(C(=O)O)c2)nc2ccccc12 | -13.69
Cl.Fc1cccc(CN2CCC(c3cc4ncccc4cn3)CC2)c1F | 106.5
CC(C)(NC(=O)c1coc(COc2cccc(F)c2)n1)C(N)=O | 8.84
NC(=O)NCC(=O)N1CCCC(OCc2cccnc2)C1 (centres undefined) | -45.31
CC(C)Nc1oc(-c2ccc(S(=O)(=O)N(C)C)o2)nc1C#N | -45.52
Cn1c(CCN2CCN(c3ccc(O)cc3)CC2)nc2ccccc21 | 103.8
CCc1nnc(CN(CC)C(=O)C2CC(=O)N(C3CC3)C2)o1 (centres undefined) | 3.101
CC(=O)c1ccn(CC(=O)Nc2nn(CC3CC3)c3ccccc23)n1 | 23.92
COc1cc(C2Nc3cc(Cl)ccc3C3=NCCN32)ccc1O (centres undefined) | 80.22
CCSc1cc(C(=O)NCCc2nnc(-c3ccco3)[nH]2)ccn1 | -11.72
Cc1cnc(CN(C)Cc2cccc(OC(F)(F)F)c2)cn1 | -8.651
CCOC1CC2(CCN(c3cnccn3)CC2)c2ccccc21 (centres undefined) | 32.32

SMILES | Percent Effect [%]
O=C(c1cc(-c2ccn(CC3CC3)n2)n2ccccc12)N1CCCO1 | 45.3
CC(c1nc(C2CC2)no1)N1CCN(Cc2ccccc2)CC1 (centres undefined) | 2.279
CCOc1ncccc1CNC(=O)NCCNC(=O)c1ccco1 | 0.1336
Cc1cc(CNc2cc(Cl)ccc2OCCS(C)(=O)=O)no1 | -0.6634
CC(=O)N1CCC2(CCN(Cc3ccc(Cl)c(C(F)(F)F)c3)CC2)C1 | 43.5
CC(C)CC(=O)N1CC(=O)N(Cc2ccco2)CC(O)C1 (centres undefined) | -16.35
O=S(=O)(Cc1ccccc1)NCCNc1ccc(-n2cccc2)nn1 | 12.63
CCCS(=O)(=O)N1CCC(NC(=O)c2cc(CC)c(C)s2)CC1 | -14.58
CC(Cn1cccn1)NCc1nc(-c2cccs2)no1 (centres undefined) | 28.55
CCc1ccc(-c2ncc3c(n2)N(C)CCN(CCN(C)C)C3=O)cc1 | 13.52
NCCc1cccc(CN2CCN(c3cccc(Cl)c3)C(=O)C2)c1 | 12.48
COc1ccccc1CCNS(=O)(=O)N1CCOCC1 | -2.569
Cc1cccc(CN2CCC(Cc3ccccc3F)CC2)n1 | 56.1
CCCOc1cccc(C(=O)N2CCCC(n3cncn3)C2)c1 (centres undefined) | 2.869
CC(O)CNC(=O)c1nc(Cc2c(Cl)cccc2Cl)no1 (centres undefined) | 19.28
CCOc1ccccc1C(=O)N1CC(=O)N(C2CCC2)CC(O)C1 (centres undefined) | 12.12
CCC(CN1CCOCC1)n1cncc1-c1ccc2c(c1)CCCN2C.Cl (centres undefined) | 15.31
CC(C)CCC(=O)N(C)CC(=O)Nc1ccc(Br)cn1 | -12.94
Fc1ccccc1CN1CCC[C@H](Cn2nnc(-c3cccs3)n2)C1 | 35.5
CC(C)N1CC(n2ccnc2-c2nccn2C)CC1=O (centres undefined) | -23.92
Cc1ccc(-c2nc(CCNC(=O)NCC(C)(C)C(N)=O)co2)cc1 | -1.516
CN(Cc1ccco1)[C@@H]1CN(C(=O)C2CCOCC2)C[C@@H]2CCCO[C@@H]21.O=C(O)C(F)(F)F | -2.901
CCCNC(=O)Cn1c(-n2nc(C)cc2C)nc(CCC)cc1=O | 16.57
CCN(C(=O)c1nc2c(s1)CCCN2c1ccc(C)nn1)C(C)C | 10.96
N#Cc1nccnc1N1CCC(CSc2ccccc2)C1 (centres undefined) | 53.28
CCc1nc(CNC2CCN(c3ccc(OC)cc3)CC2)cs1 | 27.61

SMILES | Percent Effect [%]
CCOCC(O)CN1CCN(C(=O)c2ccc(N(C)C)nc2)CC1 (centres undefined) | 18.97
Cn1c(Cn2cccn2)nnc1C1CCN(Cc2cccnc2)CC1 | -9.114
CN(C)c1ncccc1CNC(=O)CCNc1ncccn1 | 29.98
CCc1ccc(-c2cc(C(F)(F)F)nc(N3CCC(N)CC3)n2)cc1 | 105.7
O=C(O)C(F)(F)F.O=S(=O)(NCC1COCc2c(-c3ccncc3)nnn2C1)C1CC1 (centres undefined) | 13.64
CN(CCOc1cccc(F)c1)CC(=O)Nc1ccncc1 | 22.43
CC1Cn2c(nc3c2c(=O)[nH]c(=O)n3C)O1 (centres undefined) | -12.37
O=C1[C@H]2CCCC[C@H]2C(=O)N1c1cnn(Cc2cccc(F)c2)c1 | 24.19
O=C1NC2(CCc3ccccc31)CCN(C(=O)c1ccncc1)C2 (centres undefined) | 9.772
Cc1cc(C(=O)N2CCc3c(CN(C)C(C)C)n[nH]c3C2)[nH]n1 | 21.29
CCCNC(=O)NC(=O)CNC(C)(C)c1ccc2c(c1)OCCO2 | 101.9
CCOC(=O)Cn1ccc(NC(=O)Cc2ccccc2F)n1 | 99.82
COc1cccc(OCc2cc(C(=O)N3CC(O)C3)n[nH]2)c1 | 3.061
COc1cccc2cc(CNCc3ccnc(N4CCCCC4)c3)oc12 | 60.34
COCCNC(=O)CSCc1nc(O)c2cc(C(C)C)sc2n1 | -18.87
CN(C)c1ncc(C2Nc3cc(Cl)ccc3C3=NCCCN32)cn1.Cl (centres undefined) | 8.449
Fc1cccc2[nH]c(CN3CCn4c(nnc4C4CC4)C3)nc12 | -6.1
Cl.O=C1NC2(CCNCC2)CC1c1ccccc1 (centres undefined) | 100.2
Cc1nc(C2CCCN(C(=O)c3cc(Cl)c4c(c3)OCO4)C2)no1 (centres undefined) | 12.39
CC(C)c1nc(C2CCCN2CCc2ccncc2)no1 (centres undefined) | -12.21
Cc1nn2c(N3CCC(C(N)=O)CC3)cc(-c3ccccc3)nc2c1C | 21.25
O=S(=O)(Nc1ccc(N2CCOCC2)cc1)c1cccc(F)c1 | 107.6
OCc1csc(N2C[C@@H](CN3CCCCCC3)[C@@H](CO)C2)n1 | -1.997
COc1ccc2c3c1CN(C(=O)N(C)C)CC3=CC(C)(C)CO2 | 89.58
Cc1nccc(C2(C)CCCNC2)n1.Cl.Cl (centres undefined) | -29.52
O=C(Nc1nccs1)c1csc(NC2CCCC2)n1 | 105.9
